HTR5A inv ctr: HTR5A inverse agonists in luminescence cell assay, primary screen, counter-screen for OPRM1-OPRD1 heterodimer inverse agonist project, full-deck HTS; actives 0.083% (n = 340,000); 5-hydroxytryptamine receptor 5A (Homo sapiens), P47898; AID 504634, 2011; HTR5A cell line, inverse agonism; inhibition, % at 9.3 µM; in the data active = inhibition mostly above about 23%, no sharp cut-off; inactive = mostly below about 18%;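 note: 0% = cells with DMSO and 100% = no-cell wells with DMSO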
Target sequence (P47898 whole entry, looked up): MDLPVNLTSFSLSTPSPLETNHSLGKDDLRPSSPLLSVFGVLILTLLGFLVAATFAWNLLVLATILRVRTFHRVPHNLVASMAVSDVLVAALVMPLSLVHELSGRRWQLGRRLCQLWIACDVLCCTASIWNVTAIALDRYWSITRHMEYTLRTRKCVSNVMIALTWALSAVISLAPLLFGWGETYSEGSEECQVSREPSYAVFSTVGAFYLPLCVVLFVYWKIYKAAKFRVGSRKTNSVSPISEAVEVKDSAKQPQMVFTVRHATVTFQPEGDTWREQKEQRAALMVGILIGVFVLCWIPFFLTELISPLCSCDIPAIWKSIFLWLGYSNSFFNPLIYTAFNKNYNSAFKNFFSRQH
MOR-DOR ag-1: agonists of OPRM1-OPRD1 heterodimerization, primary screen, cell-based, luminescence; actives 0.3% (n = 340,000); AID 504326, 2011; Mu-type opioid receptor (Homo sapiens) + Delta-type opioid receptor (Homo sapiens), …; cells; activation, % at 9.3 µM;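 note: 0% = vehicle-treated cells and 100% = reference agonist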
HTR5A ag: HTR5A agonists in luminescence cell assay, primary screen, counter-screen for OPRM1-OPRD1 heterodimer agonist project, full-deck HTS. activation, % at 9.3 µM. 5-hydroxytryptamine receptor 5A (Homo sapiens), P47898. cell-based. AID 504692, 2011. actives 0.61% (n = 340,000); in the data active = activation mostly above about 9.5%, no sharp cut-off; inactive = mostly below about 7.6%;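 note: 0% = cells with vehicle only and 100% = reference agonist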
OPRM1-OPRD1 inv: inverse agonists of MOR-DOR heterodimerization, primary screen, cell-based, luminescence; Mu-type opioid receptor (Homo sapiens) + Delta-type opioid receptor (Homo sapiens), …; actives 0.21% (n = 340,000); AID 504357, 2011; cell-based MOR-DOR heterodimer luminescence, inverse agonism; inhibition, % at 9.3 µM; in the data active = inhibition above about 22%, passing the limit was not always enough;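 note: 0% = cells with DMSO and 100% = wells without cells with DMSO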
MOR-DOR ag-2: OPRM1-OPRD1 heterodimerization promoters, counter-screen for HTR5A agonist project, cell-based, luminescence; shares compounds with HTR5A ag; U2OS counter-screen cells, complementation luminescence, 3 h; activation, % at 9.3 µM; actives 13% (n = 800); AID 504913, 2011
HTR5A ag confirm: HTR5A agonists, retest of hits, confirmation, cell-based, luminescence | shares compounds with HTR5A ag | HTR5A agonist cell assay | activation, % at 9.3 µM | actives 17% (n = 800) | AID 504915, 2011; in the data active = activation above about 17%;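 note: 0% = cells with vehicle only and 100% = full reference agonist response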
An asterisk follows results filed as active; / = no result given; ! = not active in a repeat. Compounds with a hit are over-represented: about 1.1% of the library has one in this group of screens. Cut-off read from the data, not from the text of the source, unless noted: active = activation above about 18%; inactive = the rest.

SMILES	HTR5A inv ctr	MOR-DOR ag-1	HTR5A ag	OPRM1-OPRD1 inv	MOR-DOR ag-2	HTR5A ag confirm
COc1cccc(CN(C(=O)c2ccc([N+](=O)[O-])cc2)C2CCS(=O)(=O)C2)c1 (centres undefined)	11	-1	-4	8	/	/
NC[C@H](Cc1ccccc1)NCCCCC1CCCCC1	-14	1	-1	-4	/	/
CCn1c(N2CCN(C(=O)C34CC5CC(CC(C5)C3)C4)CC2)nc2ccccc21	-109	1	31*	-4	159*	-4
CC1Cc2ccccc2N1C(=O)Cn1nc(C(=O)O)c2ccccc2c1=O (centres undefined)	-160	-2	63*	12	0	-4
Cc1cccc(/C=N/NC(=O)c2ccc(NC(=O)c3ccc(F)cc3)cc2)n1	-64	12	21*	-101	3	-1
COc1ccc(CCC(=O)OCc2csc(CC(=O)Nc3ccccc3C)n2)cc1	-5	-2	0	11	/	/
COc1ccc(C(=O)N2CCN(c3ccccc3Cl)CC2)cc1S(=O)(=O)NC1CC1	-44	0	18*	0	96*	3
CCCCC1(Br)C(=O)N(c2ccccc2)N(c2ccccc2)C1=O	-42	-6	16*	23	1	0
Cc1ccc(C(=O)NCC(=O)OC(C)C(=O)NC2CCCc3ccccc32)cc1 (centres undefined)	-22	-2	8	8	/	/
CC(C)N=c1scc(-c2cccs2)n1/N=C/c1ccc(O)c(O)c1O	-8	15	14*	-78	20*	4
O=C(NCc1ccc2c(c1)OCO2)C1CC(=O)N(CCc2ccc(F)cc2)C1 (centres undefined)	-48	1	16*	-12	-1	-3
Cc1nn(C)cc1C(=O)Nc1ccc2c(c1)OCCO2	-15	-3	5	15	/	/
COc1ccccc1OCC(=O)Nc1ccc(NC(=O)COc2ccccc2OC)cc1	-58	-1	24*	4	0	-1
O=C(NC1CCCN(CCc2ccccc2)C1)c1c[nH]c2ccccc12 (centres undefined)	-7	-2	2	9	/	/
COc1ccc(CC(=O)Nc2ccc(-c3noc(-c4ccccc4OC)n3)cc2)cc1	-58	3	23*	-18	221*	-6
COc1ccc(NC(=O)CSc2nc(O)cc(=O)n2-c2ccc(OC)cc2)cc1	-5	-1	2	8	/	/
O=C1N(c2ccccc2C(F)(F)F)O[C@@]1(c1ccccc1)C1CCCC1	-78	4	29*	-22	-1	-3
CCOC(=O)N1CCc2c(sc(NC(=O)C3COc4ccccc4O3)c2C(N)=O)C1 (centres undefined)	-95	1	44*	-3	2	60*
CCOc1ccccc1OCC(=O)Nc1cc(C)on1	21	-2	-9	6	/	/
COc1ccccc1C(CNC(=O)c1cccc(NS(=O)(=O)c2ccc(C)c(F)c2)c1)N1CCCC1 (centres undefined)	-97	1	44*	-4	2	41*
CCOc1ccc(-n2c(SCC(=O)Nc3ccc(CC)cc3)nc3n[nH]c(C)c3c2=N)cc1	-43	10	17*	-67	10	7
O=C(CNc1ccc(F)cc1)N/N=C1\CCCc2ccccc21	-42	5	16*	-28	8	17*
COC(=O)c1c(NC(=O)c2ccccc2C(=O)O)sc2c1CCC2	-10	-1	20*	7	1	-2
O=C(Nc1nnc(SCc2ccc(Cl)cc2)s1)C1CCCO1 (centres undefined)	-54	-2	21*	9	1	-1
COc1ccc(NC(=O)CN(C)C(=O)/C=C/c2ccc(OCc3ccccc3)cc2)cc1	-51	10	24*	-83	2	1
SMILES	HTR5A inv ctr	MOR-DOR ag-1	HTR5A ag	OPRM1-OPRD1 inv	MOR-DOR ag-2	HTR5A ag confirm
COc1cc(OC)c(C2SCCN2S(=O)(=O)c2ccc(F)cc2)cc1OC (centres undefined)	-36	-1	-1	4	/	/
CNC(=S)N1N=C(c2ccc(C)cc2)CC1c1ccc(Br)cc1 (centres undefined)	-43	1	18*	-7	1	4
COc1ccc(C)cc1-n1c(SCC(=O)NCC2CCCO2)nc2c([nH]c3ccccc32)c1=O (centres undefined)	-15	1	2	-3	/	/
C[C@H](CO)N1C[C@H](C)[C@@H](CN(C)Cc2ccc(C(=O)O)cc2)Oc2c(NS(=O)(=O)c3ccc(F)cc3)cccc2C1=O	-2	-2	-2	11	/	/
CC1(C)C(=O)Nc2ccccc2N1C(=O)COc1ccccc1C#N	9	-2	-2	10	/	/
CC1CCC(C(C)C)C(OC(=O)Cn2c(-c3ccc(Br)cc3)[n+](C)c3ccccc32)C1 (centres undefined)	-43	2	17*	-9	50*!	4
COc1ccccc1CNC(=O)Cn1nc(C(F)(F)F)cc1C	-1	-2	0	7	/	/
C[C@@]12C(=O)N(c3cccc(F)c3)C(=O)N1[C@@H]1c3ccccc3OC[C@@H]1[C@H]2c1ccccc1	11	1	1	-7	/	/
Cc1sc2ncnc(N3CCCCC3C)c2c1C (centres undefined)	-5	3	1	-18	/	/
COc1ccccc1NC(=S)N1C2CCC1CC(NC(=O)NC13CC4CC(CC(C4)C1)C3)C2 (centres undefined)	-36	1	16*	-3	0	3
CC(=O)c1sc(N/N=C\c2c(O)ccc3ccccc23)nc1C	14	-1	-1	6	/	/
COc1ccc(NC(=O)CCOc2ccccc2)cc1	-1	-1	0	6	/	/
COc1cccc(/C=C2\NC(=O)NC2=O)c1O	9	-3	-2	20	/	/
O=C1C2ON(c3ccccc3)C(c3ccncc3)C2C(=O)N1c1ccc(N2CCOCC2)cc1 (centres undefined)	-56	-1	20*	4	-2	-5
Cc1ccc(-n2c(O)c(C=NC3CCS(=O)(=O)C3)c3ccccc3c2=O)cc1C (centres undefined)	-34	-1	15*	5	4	-4
C=CCn1c(CCn2c3ccccc3c3ccccc32)n[nH]c1=S	24	-2	2	9	/	/
CCCOc1ccc(CNC(=O)C2CCN(c3nnc(N4CCCC4=O)s3)CC2)cc1	-5	1	-2	-3	/	/
COc1ccccc1NC(=O)CN1CCN(c2ccc(Cl)cc2)CC1	10	1	-4	-5	/	/
CC(C)N1C(=O)C(O)(C2COC(C)(C)CC2=O)c2ccccc21 (centres undefined)	-11	-2	1	11	/	/
COc1cccc(C2CC(=O)Nc3cc4c(cc32)CCC4)c1 (centres undefined)	-42	0	15*	1	54*	-1
O=C(Nc1ccc2nc(SCc3ccc(Cl)cc3)sc2c1)c1ccccc1C(=O)N1CCOCC1	-51	7	21*	-32	12	6
O=C(CCCCCn1c(SCC(=O)c2ccccc2)nc2ccccc2c1=O)NCc1ccco1	-50	2	21*	-8	59*	29*
COc1ccccc1N(CC(=O)NCc1ccco1)S(C)(=O)=O	-8	-2	3	9	/	/
CCC(=O)OCC(=O)N=c1sccn1Cc1ccccc1Cl	10	-1	-5	3	/	/
C/C(=N\NC(=O)CNc1cccc(C)c1)c1ccc(Br)s1	-131	0	25*	2	3	34*

Screens: PubChem BioAssay, The Scripps Research Institute Molecular Screening Center
